This is an account of results in PubChem BioAssay.

In experiment [1] the test system is XIP peptide (Xip251-270) binding. In words: XIP fragment 251-270 binding compounds – biochemical, small-molecule microarray, fluorescence 635/667 nm, 0.1 µg/mL protein, primary screen (AID 1182). As to conditions: fluorescent protein binding, 635 nm, higher = more signal, called active from +8 up or from −8 down.
For the next experiment, the system named is XIP peptide (Xip251-270). In words: compounds binding XIP fragment 251-270 – biochemical, small-molecule microarray, fluorescence 635/667 nm, 0.5 µg/mL protein, primary screen (AID 1183). As to conditions: fluorescence 635 nm, higher = more signal.
The nature of experiment [2]: blood-stage malaria parasite viability loss – strain 3D7, DAPI fluorescence, 100 nL, primary screen (AID 1184).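 Note: parasites grown inside human red blood cells in medium with human serum.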 As to conditions: P. falciparum 3D7 growth, 3 d, higher = more signal.
For experiment [3], the target named is Homeobox protein Hox-A13 (Mus musculus) (UniProt Q62424). In words: disruptors of Hoxa13 oligonucleotide interaction – biochemical, fluorescence polarization, labeled oligonucleotide, primary screen (AID 1185). As to conditions: Hoxa13:DNA binding, 15 min, higher = more signal, called active from +8 up or from −8 down. (In fluorescence polarisation assays a small probe gives low polarisation when free and higher when bound to something large.)
Sequence of Homeobox protein Hox-A13 (Mus musculus) (Q62424 whole entry, looked up): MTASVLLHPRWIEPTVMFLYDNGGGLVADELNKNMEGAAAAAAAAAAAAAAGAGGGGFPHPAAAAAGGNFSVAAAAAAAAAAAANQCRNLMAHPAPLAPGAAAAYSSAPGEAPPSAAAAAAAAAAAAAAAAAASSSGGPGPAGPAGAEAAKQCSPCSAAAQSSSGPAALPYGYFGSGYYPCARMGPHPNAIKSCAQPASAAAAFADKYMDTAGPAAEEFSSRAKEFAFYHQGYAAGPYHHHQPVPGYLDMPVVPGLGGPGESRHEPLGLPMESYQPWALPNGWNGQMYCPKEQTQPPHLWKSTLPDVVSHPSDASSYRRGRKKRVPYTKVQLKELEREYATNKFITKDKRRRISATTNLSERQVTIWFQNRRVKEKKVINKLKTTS

Experiment [4] in a line: blockers of DNA damage checkpoint Chk1 activation – imaging, HeLa, hydroxyurea, phospho-Chk1 antibody, percent positive cells, primary screen (AID 1186). As to conditions: hydroxyurea-induced phospho-Chk1 immunofluorescence imaging, higher = more signal.
Experiment [5] in a line: blockers of DNA damage checkpoint Chk1 activation – imaging, HeLa, hydroxyurea, phospho-Chk1 nuclear intensity, primary screen (AID 1187). As to conditions: hydroxyurea-induced phospho-Chk1 immunofluorescence imaging, higher = more signal.

Each structure is given as a SMILES string. Active and inactive are the calls of the source. Unless noted, the rule behind the calls is not given here.

Consider `CO[C@H]1O[C@H](CO)[C@@H](OC(=O)Nc2ccc3c(c2)OCO3)[C@@H]2OC(=O)[C@@H](Cc3ccccc3)C/C=C/C[C@H](Cc3ccccc3)C(=O)O[C@@H]12`, for which the composite z-score in experiment [1] was 0.462 (inactive); in the experiment with XIP peptide (Xip251-270) it was 0.692. Also, the z-score in experiment [2] is -0.967; in experiment [3], -8.19 (active); in experiment [4], -0.508 (inactive); in experiment [5], -0.215 (inactive).
For `COCCOC(=O)N1C(=O)[C@@]2(c3cc(C#CC4=CCCCC4)ccc31)[C@H](C(=O)N1CCc3cc(OC)c(OC)cc3C1)[C@H]1C(=O)O[C@H](c3ccccc3)[C@H](c3ccccc3)N1[C@@H]2c1ccc(O)cc1`, the composite z-score in experiment [1] is 1.49 (inactive); with XIP peptide (Xip251-270) it was 0.795. Also, the z-score is -1.8 in experiment [2], 0.129 (inactive) in experiment [3], -0.0825 (inactive) in experiment [4] and 0.246 (inactive) in experiment [5].
Consider `COCCOC(=O)N1C(=O)[C@@]2(c3cc(C#CCCO)ccc31)[C@H](C(=O)N1CCc3cc(OC)c(OC)cc3C1)[C@H]1C(=O)O[C@H](c3ccccc3)[C@H](c3ccccc3)N1[C@@H]2c1ccccc1OCCO`, for which the figures for the composite z-score (in experiment [1]; in the experiment on XIP peptide (Xip251-270)) were 0.21 (inactive) and 0.805, respectively. Also, the z-score in experiment [2] was -2.18; in experiment [3] it was 0.554 (inactive); in experiment [4], 0.0905 (inactive); in experiment [5], 0.534 (inactive).
As to `COc1ccc([Si](C)(C)[C@H]2[C@H](CC(=O)N3Cc4ccccc4C[C@H]3CO)O[C@@]3(C(=O)N(Cc4cccc(N5C(=O)c6cccc7cccc5c67)c4)c4ccccc43)[C@@H]2C)cc1`, the composite z-score in experiment [1] was 0.14 (inactive); in the experiment on XIP peptide (Xip251-270), 0.802. Moreover, the z-score in experiment [2] is -2.45; in experiment [3], -2.56 (inactive); in experiment [4] it was -0.887 (inactive); in experiment [5], -0.153 (inactive).
Turning to `COC(=O)[C@@]1(Cc2ccc(F)cc2)[C@H]2c3cc(C(=O)N(C)C)n(CCn4cc([N+](=O)[O-])nc4C)c3C[C@H]2CN1C(=O)c1ccccc1`, the values for the composite z-score (in experiment [1]; in the experiment on XIP peptide (Xip251-270)) were 0.128 (inactive) and 0.5, respectively. Further, the z-score in experiment [2] is 0.653; in experiment [3], -2.06 (inactive); in experiment [4], 0.581 (inactive); in experiment [5], 0.197 (inactive).
In the case of `CCOC(=O)C1=C(C(=O)OCC)N(S(=O)(=O)CC[Si](C)(C)C)[C@H](c2ccccc2)CC1`, the results for the composite z-score (in experiment [1]; in the experiment on XIP peptide (Xip251-270)) were -0.177 (inactive) and 0.201, respectively. Also, the z-score in experiment [2] was -1.81; in experiment [3] it was -2.79 (inactive); in experiment [4] it was -0.184 (inactive); in experiment [5] it was -0.535 (inactive).
On to `CC(=O)c1ccc(C(O)C2C=CC3C(=O)N(C)C(=O)C3N2NC(=O)OC(C)(C)C)cc1` (configuration not stated), for which the composite z-score is 2.44 (inactive) in experiment [1] and 0.763 in the experiment on XIP peptide (Xip251-270). Further, the z-score in experiment [2] is -0.29; in experiment [3], -1.11 (inactive); in experiment [4], 0.976 (inactive); in experiment [5], 0.688 (inactive).
Take `COc1ccc(NN2C(C(O)c3cc(C(F)(F)F)cc(C(F)(F)F)c3)C=CC3C(=O)N(C4CCCCC4)C(=O)C32)cc1` (configuration not stated): the composite z-score in experiment [1] is 0.0376 (inactive); with XIP peptide (Xip251-270), 0.752. The z-score in experiment [2] was -0.5; in experiment [3], -3.31 (inactive); in experiment [4], -1.14 (inactive); in experiment [5] it was -2.01 (inactive).
With `COCCOC(=O)N1C(=O)[C@@]2(c3cc(C#Cc4ccc(OC)cc4)ccc31)[C@H](c1ccc(OCCO)cc1)N1[C@H](c3ccccc3)[C@H](c3ccccc3)OC(=O)[C@H]1[C@@H]2C(=O)N1CCCCCCC1`, the composite z-score in experiment [1] was 0.92 (inactive); in the experiment on XIP peptide (Xip251-270), 0.768. For the same compound, the z-score in experiment [2] was -2.09; in experiment [3] it was -15.8 (active); in experiment [4], -0.318 (inactive); in experiment [5], -0.217 (inactive).
With `COc1ccc(NN2C(C(O)c3ccc(OC)cc3)C=CC3C(=O)N(C4CCCCC4)C(=O)C32)cc1` (configuration not stated), the figures for the composite z-score (in experiment [1]; with XIP peptide (Xip251-270)) were 1.3 (inactive) and 0.7, respectively. Moreover, the z-score was -0.346 in experiment [2], -4.51 (inactive) in experiment [3], -1.28 (inactive) in experiment [4] and -1.13 (inactive) in experiment [5].
In the case of `C=CCC(OC(C)=O)[C@@H]1[C@@H](N(Cc2cccc3ccccc23)C(=O)c2ccc(C)cc2)c2cc(OCCCO)ccc2N1C(=O)c1ccc2ccccc2n1` (some centres not stated), the composite z-score in experiment [1] is 0.655 (inactive); in the experiment with XIP peptide (Xip251-270), -0.165. Further, the z-score was -0.344 in experiment [2], -0.702 (inactive) in experiment [3], -0.39 (inactive) in experiment [4] and -0.404 (inactive) in experiment [5].
Turning to `COCCOC(=O)N1C(=O)[C@@]2(c3ccccc31)[C@H](C(=O)N1CCCCCCC1)[C@H]1C(=O)O[C@H](c3ccccc3)[C@H](c3ccccc3)N1[C@@H]2c1ccc(O)cc1`, the composite z-score in experiment [1] was 3.54 (inactive); in the experiment on XIP peptide (Xip251-270), 0.83. The z-score in experiment [2] is -0.621; in experiment [3], 2.5 (inactive); in experiment [4], -0.391 (inactive); in experiment [5], -0.586 (inactive).
As to `CCC[C@@H]1C=C(C(=O)OCC)[C@H](c2ccccc2)N1S(=O)(=O)c1ccc(C)cc1`, the composite z-score in experiment [1] is 0.406 (inactive); with XIP peptide (Xip251-270), 0.681. For the same compound, the z-score in experiment [2] is -2.11; in experiment [3], -0.624 (inactive); in experiment [4] it was 0.144 (inactive); in experiment [5], 0.0243 (inactive).
On to `COC(=O)[C@@]1(Cc2ccc(OC)cc2)[C@@H]2[C@@H](CC(=O)[C@H]2CC(=O)C(=O)N2CCCC2)CN1C(=O)c1ccccc1`, for which the composite z-score in experiment [1] is 0.506 (inactive); in the experiment on XIP peptide (Xip251-270), 0.807. Moreover, the z-score in experiment [2] is -0.937; in experiment [3] it was -2.95 (inactive); in experiment [4], -0.961 (inactive); in experiment [5], -1.03 (inactive).
With `C/C=C/CN(C(=O)C#Cc1ccccc1)[C@H](CO[Si](C)(C)C(C)(C)C)c1ccccc1`, the figures for the composite z-score (in experiment [1]; in the experiment on XIP peptide (Xip251-270)) were -0.617 (inactive) and -0.109, respectively. The z-score is -2.04 in experiment [2], 1.99 (inactive) in experiment [3], -0.288 (inactive) in experiment [4] and -0.0994 (inactive) in experiment [5].
As to `C=C(COC)/C(=C/C[C@H](OC(=O)c1ccncc1)c1ccc(OCCO)cc1)c1cc(C(=O)OC)ccc1OC`, the composite z-score was -0.202 (inactive) in experiment [1] and 0.667 in the experiment with XIP peptide (Xip251-270). For the same compound, the z-score in experiment [2] was -3.05; in experiment [3], -4.65 (inactive); in experiment [4] it was 0.203 (inactive); in experiment [5], 0.159 (inactive).
Regarding `COc1cc2c(cc1O)C(c1ccc(CN3CCCC3)cc1)N(Cc1ccc([N+](=O)[O-])o1)CC2` (configuration not stated), the composite z-score was 0.119 (inactive) in experiment [1] and -0.0067 in the experiment with XIP peptide (Xip251-270). Besides, the z-score in experiment [2] was -0.672; in experiment [3] it was -7.64 (inactive); in experiment [4], 0.191 (inactive); in experiment [5], 0.134 (inactive).
As for `COCCOC(=O)N1C(=O)[C@@]2(c3cc(C#Cc4ccc(OC)cc4)ccc31)[C@H](C(=O)N1CCCCCCC1)[C@H]1C(=O)O[C@H](c3ccccc3)[C@H](c3ccccc3)N1[C@@H]2c1ccccc1OCCO`, the composite z-score in experiment [1] was 1.65 (inactive); in the experiment with XIP peptide (Xip251-270), 0.728. In addition, the z-score in experiment [2] was -2.15; in experiment [3] it was 4.81 (inactive); in experiment [4], -0.0224 (inactive); in experiment [5] it was 0.504 (inactive).
Consider `O=C1O[C@@H](c2ccccc2)[C@@H](c2ccccc2)N2[C@@H](c3ccc(OCCO)cc3)[C@]3(C(=O)Nc4ccc(C#CCCO)cc43)[C@@H](C(=O)Nc3nc4ccccc4s3)[C@H]12`, for which the composite z-score is 0.469 (inactive) in experiment [1] and 0.487 in the experiment with XIP peptide (Xip251-270). In addition, the z-score was -1.86 in experiment [2], 1.8 (inactive) in experiment [3], -0.234 (inactive) in experiment [4] and -0.41 (inactive) in experiment [5].
Consider `O=C1O[C@@H](c2ccccc2)[C@@H](c2ccccc2)N2[C@@H](c3ccc(O)cc3)[C@]3(C(=O)Nc4ccc(C#CC5=CCCCC5)cc43)[C@@H](C(=O)N3CCCCCCC3)[C@H]12`, for which the composite z-score in experiment [1] was 1.52 (inactive); in the experiment on XIP peptide (Xip251-270) it was 0.816. The z-score in experiment [2] was -1.99; in experiment [3], 4.91 (inactive); in experiment [4], -0.434 (inactive); in experiment [5], -0.686 (inactive).
For `CC(C)C[C@@H]1NC(=O)[C@@H]2C[C@H](C(=O)NCCCC[N+](C)(C)C)[C@H](c3ccc(O)cc3)N2C1=O`, the composite z-score was 1.03 (inactive) in experiment [1] and 0.858 with XIP peptide (Xip251-270). Moreover, the z-score in experiment [2] is -0.174; in experiment [3], -1.73 (inactive); in experiment [4], 0.757 (inactive); in experiment [5], 0.0766 (inactive).
For the compound `CCOC(=O)C[C@H]1[C@H](OC(=O)c2ccc(C(=O)c3ccccc3)cc2)[C@@H](NC(=O)c2ccc3ccccc3c2)c2cc(OCCCO)ccc2N1C(=O)c1ccc2ccccc2n1`, the composite z-score in experiment [1] was 0.27 (inactive); with XIP peptide (Xip251-270), 0.197. Moreover, the z-score in experiment [2] was -2.68; in experiment [3], -1.96 (inactive); in experiment [4], -0.318 (inactive); in experiment [5], 0.25 (inactive).
